PubChem BioAssay
Activity calls are given as the source filed them.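 How the source made its calls, unless noted: active means mean inhibition over 43.08%, the solvent-only control mean plus 3 SD; inactive means the rest.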

Legend:
[1] = biological target: Nuclear receptor coactivator 3 (Homo sapiens) (UniProt Q9Y6Q9); assay: NCOA3 GAL4-fusion reporter inhibition – cell-based, luminescence, quadruplicate, confirmation (AID 588792); conditions: HEK293 GAL4-SRC3 luciferase reporter, at 3.6 µM, active compounds read high;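 further: 0% = DMSO treated cells and 100% = gossypol at 36 µM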
Chain of Nuclear receptor coactivator 3 (Homo sapiens) (Q9Y6Q9 whole entry, looked up, the tested form may be a part): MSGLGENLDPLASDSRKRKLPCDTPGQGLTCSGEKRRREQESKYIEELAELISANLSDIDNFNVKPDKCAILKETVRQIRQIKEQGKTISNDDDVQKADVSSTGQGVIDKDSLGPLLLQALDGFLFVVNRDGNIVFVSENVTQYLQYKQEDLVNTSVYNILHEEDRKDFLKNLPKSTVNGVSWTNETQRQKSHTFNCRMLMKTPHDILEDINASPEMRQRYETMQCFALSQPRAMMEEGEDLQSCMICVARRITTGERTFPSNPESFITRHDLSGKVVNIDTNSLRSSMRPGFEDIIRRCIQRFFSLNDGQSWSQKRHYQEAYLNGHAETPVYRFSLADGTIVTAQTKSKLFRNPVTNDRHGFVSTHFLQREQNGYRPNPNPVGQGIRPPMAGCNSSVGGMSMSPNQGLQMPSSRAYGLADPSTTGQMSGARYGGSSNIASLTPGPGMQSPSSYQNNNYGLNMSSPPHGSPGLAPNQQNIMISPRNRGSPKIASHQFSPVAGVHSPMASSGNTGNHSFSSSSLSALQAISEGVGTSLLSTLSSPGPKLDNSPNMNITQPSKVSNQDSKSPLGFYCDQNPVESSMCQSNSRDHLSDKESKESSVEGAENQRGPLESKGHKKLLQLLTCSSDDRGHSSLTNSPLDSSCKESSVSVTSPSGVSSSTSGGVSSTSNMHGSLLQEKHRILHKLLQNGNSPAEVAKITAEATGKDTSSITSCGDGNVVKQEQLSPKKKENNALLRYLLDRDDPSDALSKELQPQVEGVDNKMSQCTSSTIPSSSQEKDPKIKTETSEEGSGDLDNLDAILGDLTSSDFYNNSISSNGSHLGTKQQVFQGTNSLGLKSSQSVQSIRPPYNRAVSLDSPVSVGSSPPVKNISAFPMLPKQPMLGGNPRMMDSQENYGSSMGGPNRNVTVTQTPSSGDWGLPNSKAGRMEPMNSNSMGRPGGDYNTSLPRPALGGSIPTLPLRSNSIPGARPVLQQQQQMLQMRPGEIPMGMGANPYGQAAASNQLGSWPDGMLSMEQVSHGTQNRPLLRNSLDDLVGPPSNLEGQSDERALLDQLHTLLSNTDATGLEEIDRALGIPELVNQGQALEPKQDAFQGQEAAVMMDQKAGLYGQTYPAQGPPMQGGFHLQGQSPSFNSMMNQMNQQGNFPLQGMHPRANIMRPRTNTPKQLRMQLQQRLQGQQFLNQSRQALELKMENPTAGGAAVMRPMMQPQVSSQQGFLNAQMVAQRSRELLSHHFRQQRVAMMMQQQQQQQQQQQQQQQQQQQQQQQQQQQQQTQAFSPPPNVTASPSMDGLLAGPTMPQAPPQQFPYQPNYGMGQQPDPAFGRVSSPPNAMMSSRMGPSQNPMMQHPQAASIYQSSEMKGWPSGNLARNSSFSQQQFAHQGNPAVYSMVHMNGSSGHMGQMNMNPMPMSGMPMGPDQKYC

[2] = test system: transactivating tegument protein VP16 (Human herpesvirus 1), Gal4-VP16 luciferase reporter; assay: repression of VP16-driven luciferase reporter – cell-based, luminescence, high throughput, counter-screen for SRC3 inhibitor project (AID 588794; in the data active means inhibition above about 30%); conditions: mammalian cells, at 3.6 µM, active compounds read high
[3] = biological target: Nuclear receptor coactivator 1 (Homo sapiens) (UniProt Q15788); assay: NCOA1 GAL4-fusion reporter inhibition – cell-based, luminescence, quadruplicate, confirmation (AID 588820;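 active means mean inhibition above 46.68%, the untreated control wells mean plus 3 SD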;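 further: 0% = DMSO wells and 100% = gossypol 36 µM treated wells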); conditions: HEK293 GAL4-SRC1 luciferase reporter, at 3.6 µM, active compounds read high
Chain of Nuclear receptor coactivator 1 (Homo sapiens) (Q15788 whole entry, looked up, the tested form may be a part): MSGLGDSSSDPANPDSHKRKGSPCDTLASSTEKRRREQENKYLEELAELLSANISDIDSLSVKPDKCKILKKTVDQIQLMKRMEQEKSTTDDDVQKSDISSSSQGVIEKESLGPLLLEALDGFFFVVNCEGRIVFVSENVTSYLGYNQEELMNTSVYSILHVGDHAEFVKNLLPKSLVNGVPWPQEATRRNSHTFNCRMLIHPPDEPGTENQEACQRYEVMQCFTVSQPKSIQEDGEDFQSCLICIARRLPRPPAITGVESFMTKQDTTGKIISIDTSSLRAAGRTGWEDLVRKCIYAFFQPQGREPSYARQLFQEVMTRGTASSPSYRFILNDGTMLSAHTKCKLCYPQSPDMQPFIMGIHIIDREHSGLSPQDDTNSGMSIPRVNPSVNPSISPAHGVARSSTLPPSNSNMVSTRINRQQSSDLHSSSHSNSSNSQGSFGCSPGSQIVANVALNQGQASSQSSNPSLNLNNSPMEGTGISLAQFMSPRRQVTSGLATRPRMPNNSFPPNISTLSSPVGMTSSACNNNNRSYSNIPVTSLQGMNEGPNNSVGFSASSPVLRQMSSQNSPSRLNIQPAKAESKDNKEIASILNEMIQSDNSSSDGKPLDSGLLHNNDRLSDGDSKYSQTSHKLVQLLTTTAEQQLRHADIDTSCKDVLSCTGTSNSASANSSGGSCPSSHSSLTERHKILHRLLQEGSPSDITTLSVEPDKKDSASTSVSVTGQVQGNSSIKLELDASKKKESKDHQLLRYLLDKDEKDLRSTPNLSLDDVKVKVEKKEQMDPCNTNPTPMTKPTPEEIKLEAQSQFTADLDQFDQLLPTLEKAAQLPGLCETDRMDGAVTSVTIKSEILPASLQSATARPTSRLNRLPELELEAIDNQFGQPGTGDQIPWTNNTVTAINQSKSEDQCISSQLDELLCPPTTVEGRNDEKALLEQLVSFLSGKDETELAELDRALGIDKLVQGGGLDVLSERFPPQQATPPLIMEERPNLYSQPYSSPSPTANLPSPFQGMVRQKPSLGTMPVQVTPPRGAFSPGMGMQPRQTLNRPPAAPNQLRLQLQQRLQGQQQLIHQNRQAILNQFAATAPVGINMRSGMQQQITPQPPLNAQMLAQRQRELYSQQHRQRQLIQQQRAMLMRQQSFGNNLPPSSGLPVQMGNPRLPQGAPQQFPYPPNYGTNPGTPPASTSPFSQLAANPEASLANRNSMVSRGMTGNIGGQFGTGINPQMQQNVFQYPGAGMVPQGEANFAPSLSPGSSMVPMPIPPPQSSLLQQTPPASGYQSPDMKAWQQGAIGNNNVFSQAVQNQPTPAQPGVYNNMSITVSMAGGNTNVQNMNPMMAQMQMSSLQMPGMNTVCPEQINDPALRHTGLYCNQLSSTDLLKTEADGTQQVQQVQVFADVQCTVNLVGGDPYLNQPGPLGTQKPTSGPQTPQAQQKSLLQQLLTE

[4] = repression of VP16-driven luciferase reporter – cell-based, luminescence, high throughput, counter-screen for SRC1 inhibitor project (AID 588824; in the data active means inhibition above about 25%); conditions: cell-based VP16 transactivation luciferase luminescence; at 3.6 µM; active compounds read high
[5] = test system: transactivating tegument protein VP16 (Human herpesvirus 1); assay: compounds suppressing VP16-driven luciferase signal – cell-based, luminescence, single concentration, counter-screen for SRC2 inhibitor project (AID 652007; in the data active means inhibition above about 36%); conditions: cell-based VP16 transactivation luciferase reporter, at 8.9 µM, active compounds read high
[6] = biological target: Nuclear receptor coactivator 2 (Homo sapiens) (UniProt Q15596); assay: inhibition of GAL4-SRC2 driven luciferase expression – cell-based, luminescence, HEK293, triplicate, confirmation (AID 652008;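 active means mean inhibition above 46.5%, the solvent-only control mean plus 3 SD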;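 further: 0% = DMSO-treated cells and 100% = Gossypol at 36 µM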); conditions: HEK293 GAL4-SRC2 luciferase reporter, at 8.9 µM, active compounds read high
Chain of Nuclear receptor coactivator 2 (Homo sapiens) (Q15596 whole entry, looked up, the tested form may be a part): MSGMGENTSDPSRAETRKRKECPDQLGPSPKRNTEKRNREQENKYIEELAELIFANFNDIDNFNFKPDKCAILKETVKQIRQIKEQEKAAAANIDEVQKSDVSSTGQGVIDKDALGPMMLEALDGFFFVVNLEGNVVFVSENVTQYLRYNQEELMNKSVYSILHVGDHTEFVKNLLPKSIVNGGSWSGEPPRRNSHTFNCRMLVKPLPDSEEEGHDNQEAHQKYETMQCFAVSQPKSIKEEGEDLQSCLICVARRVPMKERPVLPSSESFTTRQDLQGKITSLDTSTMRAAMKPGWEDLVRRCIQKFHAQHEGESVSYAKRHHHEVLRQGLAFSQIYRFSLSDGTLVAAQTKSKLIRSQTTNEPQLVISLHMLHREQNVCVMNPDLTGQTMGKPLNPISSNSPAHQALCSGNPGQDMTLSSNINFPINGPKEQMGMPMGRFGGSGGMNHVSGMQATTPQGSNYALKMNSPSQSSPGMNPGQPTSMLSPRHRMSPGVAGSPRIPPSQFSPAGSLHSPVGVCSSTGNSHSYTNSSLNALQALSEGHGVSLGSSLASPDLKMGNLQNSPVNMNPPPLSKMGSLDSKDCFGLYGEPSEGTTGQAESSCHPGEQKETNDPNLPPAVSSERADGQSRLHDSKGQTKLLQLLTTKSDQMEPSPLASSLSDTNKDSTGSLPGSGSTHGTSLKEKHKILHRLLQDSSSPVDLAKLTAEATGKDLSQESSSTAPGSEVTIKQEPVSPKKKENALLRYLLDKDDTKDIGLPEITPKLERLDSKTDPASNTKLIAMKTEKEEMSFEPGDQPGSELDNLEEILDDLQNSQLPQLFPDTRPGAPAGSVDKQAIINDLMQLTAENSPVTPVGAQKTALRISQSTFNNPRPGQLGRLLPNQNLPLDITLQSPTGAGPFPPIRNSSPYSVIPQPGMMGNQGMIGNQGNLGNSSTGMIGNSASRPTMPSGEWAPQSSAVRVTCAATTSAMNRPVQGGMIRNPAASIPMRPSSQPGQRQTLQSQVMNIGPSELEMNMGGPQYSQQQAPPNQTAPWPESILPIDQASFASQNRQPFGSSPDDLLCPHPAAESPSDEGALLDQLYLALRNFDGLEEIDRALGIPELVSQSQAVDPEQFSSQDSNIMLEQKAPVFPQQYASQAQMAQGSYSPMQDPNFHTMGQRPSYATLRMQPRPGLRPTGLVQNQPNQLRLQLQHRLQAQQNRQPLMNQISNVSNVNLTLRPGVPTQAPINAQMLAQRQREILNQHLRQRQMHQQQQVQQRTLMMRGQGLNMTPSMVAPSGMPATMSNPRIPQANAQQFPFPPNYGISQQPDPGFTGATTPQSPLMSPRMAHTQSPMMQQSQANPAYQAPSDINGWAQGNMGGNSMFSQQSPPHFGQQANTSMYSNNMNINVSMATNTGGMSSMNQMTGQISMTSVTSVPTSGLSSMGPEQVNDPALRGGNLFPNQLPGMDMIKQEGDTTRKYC

Measured: inhibition

Clc1ccc(CSc2nnc(-c3ccncc3)o2)cc1
active: [1] 48.3% | [2] 30.9% | [4] 32.8%
inactive: [3] 43.3% | [5] -11.8% | [6] 28.8%

C=C1C(=O)OC2CC1C(O)CC(C)=CCCC(C)=CC(O)CC2C (configuration not stated)
inactive: [1] 22.9% | [3] 27.9% | [5] 23.9%
active: [2] 42.7% | [4] 49.7% | [6] 50.8%

O=C1CCCCC1Sc1nnc(-c2ccc3c(c2)OCO3)o1 (configuration not stated)
inactive: [1] -5.91% | [2] -22.1% | [3] -129% | [4] -49.6% | [5] 34%
active: [6] 53.1%

COC(=O)Cc1[nH]n(-c2nc3ccccc3s2)c(=O)c1C(C)=Nc1ccc(OC)cc1
active: [1] 85.2% | [2] 78.4% | [3] 71.8% | [4] 73.8% | [5] 91.5% | [6] 93.9%

c1cc2[nH]snc2c2nc(C3CC3)nc12
active: [1] 63.9% | [3] 53.3%
inactive: [2] 18.3% | [4] 23.3% | [5] -12.6% | [6] 19%

C=CCN(CC=C)c1ncnc2[nH]ncc12
active: [1] 71.4% | [2] 50.9% | [3] 53.9% | [4] 45.2%
inactive: [5] -8.17% | [6] 34.4%

O=C(Nc1ccc2c(c1)OCCO2)C(c1ccnc2ccccc12)N1CCN(c2ccc(C(F)(F)F)cn2)CC1 (configuration not stated)
inactive: [1] 24.6% | [2] 18.1% | [3] 11.8% | [5] -0.8%
active: [4] 30.7% | [6] 57.8%

CCCCCN1C=CC(=C2C(=O)c3ccccc3C2=O)C=C1
inactive: [3] -55.8% | [4] 15.5%
active: [1] 44.2% | [2] 31.3% | [5] 55.1% | [6] 77.3%

Cn1cc(C(=O)N/N=C/c2c(O)ccc3ccccc23)ccc1=O
inactive: [5] -10.3% | [6] 26.8%
active: [1] 52.8% | [2] 42.4% | [3] 49.5% | [4] 44%

CCOc1cc(/C=C2\COc3ccccc3C2=O)cc(Br)c1OCC(=O)N(C)C
active: [1] 61.1% | [2] 35.8% | [4] 39.2% | [5] 44.5%
inactive: [3] 22.3% | [6] 34%

NC(=O)c1sc2nc3c(c(-c4cccs4)c2c1N)CCCCC3
active: [1] 83.3% | [2] 58.4% | [3] 77.6% | [4] 65% | [6] 60.3%
inactive: [5] 7.38%

Cc1c(/C(O)=C2/C(=O)C(=O)N(CCN3CCOCC3)C2c2ccco2)cnn1-c1ccccc1 (configuration not stated)
inactive: [1] 23.3% | [2] 5.75% | [3] -20.6% | [4] -37.5% | [5] -7.38% | [6] 39%

OCCCNc1ncnc2scc(-c3ccc(Cl)cc3)c12
active: [1] 62.6% | [2] 47.1% | [3] 62.6% | [4] 39.2% | [6] 46.5%
inactive: [5] 5.28%

CC1CCc2nc(NC(=O)C3COc4ccccc4O3)sc2C1 (configuration not stated)
inactive: [1] 9.01% | [2] -11.5% | [3] -134% | [4] -51.9% | [5] -16.9% | [6] 36.4%

Cc1cc(C(=O)COc2cccnc2[N+](=O)[O-])c(C)n1-c1ccccc1
inactive: [1] -5.17% | [2] -52.9% | [3] -11.3% | [4] -70.8% | [5] -71.7%
active: [6] 68.1%

COc1ccc(-c2nc(-c3ccccn3)no2)cc1
inactive: [3] 16.6%
active: [1] 63.4% | [2] 48.2% | [4] 44.4% | [5] 62.5% | [6] 80.7%

COc1ccc(-c2cc3nc(C)n(N)c(=O)c3s2)cc1
inactive: [3] 19.4%
active: [1] 57.6% | [2] 41.7% | [4] 39.4% | [5] 72% | [6] 83.8%

Cc1ccc(-n2c(C)c([N+](=O)[O-])c3ccc(O)c(CN(C)C)c32)cc1
inactive: [5] 2.96% | [6] 41.4%
active: [1] 76.7% | [2] 51.9% | [3] 63.4% | [4] 49.5%

COc1cccc(NC(=O)Nc2nc(-c3ccc(OC)c(OC)c3)cs2)c1
inactive: [3] 37.4%
active: [1] 81.3% | [2] 73.5% | [4] 74% | [5] 89.7% | [6] 92.9%

COc1ccc(-c2[nH]ncc2-c2ccc3c(c2)OCCO3)c(O)c1
active: [1] 74.4% | [2] 58.3% | [3] 72% | [4] 59.5% | [6] 47.5%
inactive: [5] 11.7%

Cc1nn(C(C)(C)C)c(C)c1/C=N/OC(=O)Nc1ccc(Cl)c(Cl)c1
inactive: [1] 20.2% | [2] 16.6% | [3] 25.3% | [4] 12%
active: [5] 63% | [6] 82%

CCOC(=O)c1cccc(NS(=O)(=O)c2ccc(NC(C)=O)cc2)c1
active: [1] 43.5% | [2] 35.8% | [4] 26.5%
inactive: [3] 40.5% | [5] -6.82% | [6] 40.8%

COc1ccc(/C=C2\CC/C(=C\c3ccc(OC)c(OC)c3)C2=O)cc1OC
inactive: [1] 30.9% | [2] 10.7% | [3] 16.2% | [4] 16.9%
active: [5] 41.5% | [6] 77.9%

COC(=O)CCNc1ccc2c(c1)OCCO2
inactive: [1] 7.16% | [2] -2.66% | [3] -12.2% | [4] -15.9% | [5] -9.29% | [6] 39.5%

O=C(N/N=C/c1cc([N+](=O)[O-])ccc1O)NC12CC3CC(CC(C3)C1)C2
inactive: [1] 19% | [2] 15.1% | [3] -3.01% | [4] 10.3% | [5] -0.05% | [6] 42.3%

c1ccc2c(-c3ccc4nncn4c3)cncc2c1
inactive: [5] -5.43% | [6] 46.3%
active: [1] 79% | [2] 54.1% | [3] 65.9% | [4] 56.4%

Cc1ccc(Sc2c(C=O)c3ccccc3n2C)cc1
inactive: [5] 7.13% | [6] 42.5%
active: [1] 63.2% | [2] 42.4% | [3] 54% | [4] 46.9%

O=C(CCl)NC(Cc1ccccc1)c1ccccc1 (configuration not stated)
inactive: [2] 14.2% | [3] 24.6% | [4] 6.41% | [5] 32.8%
active: [1] 52.5% | [6] 47.5%

Nc1ccccc1Nc1cccc(C(F)(F)F)c1
inactive: [1] 25.9% | [2] 18.6% | [3] -6.37% | [4] 13.5% | [5] 6.37% | [6] 43.7%

CNc1ccc2ncc(-c3cccc(C(=O)N(C)C)c3)n2n1
inactive: [5] -12.3% | [6] 42.7%
active: [1] 72.2% | [2] 62.2% | [3] 72.4% | [4] 60.8%

CN(C)c1ccc(C(=S)Nc2ccccc2)cc1
inactive: [1] 39.1% | [2] 13.3% | [3] -21.5% | [4] -24.4% | [5] -5.11%
active: [6] 51.1%

O=[N+]([O-])c1ccc2ncnc(Nc3ccc4c(c3)OCCO4)c2c1
active: [1] 57.9% | [2] 44.4% | [3] 59.8% | [4] 33.3%
inactive: [5] 3.91% | [6] 28.4%

O=C(Nc1ccccc1Oc1ccccc1)c1cc([N+](=O)[O-])ccc1Cl
inactive: [2] 24.8% | [3] 24.8% | [5] 21.9%
active: [1] 52.5% | [4] 33.9% | [6] 50.4%

CCn1c(Oc2ccccc2F)nc2c1c(=O)n(C)c(=O)n2C
active: [1] 63% | [2] 51% | [3] 64.4% | [4] 47.2% | [6] 48.6%
inactive: [5] -5.89%

S=C(c1ccc(-c2ccccc2)cc1)N1CCOCC1
active: [6] 79.1%
inactive: [1] 9.3% | [2] 4.1% | [3] 33.3% | [4] -6.87% | [5] 10.2%

Cc1ccc(/C=C2\SC(=S)N(CCCC(=O)NC3CCCC3)C2=O)cc1
inactive: [2] 14.5% | [3] 41.5% | [4] 14.4%
active: [1] 55.2% | [5] 79.5% | [6] 89.4%

CC(C)c1ccc(/C=C2\SC(=S)N(CCC(=O)N3CCCCC3CCO)C2=O)cc1 (configuration not stated)
inactive: [1] 23.5% | [2] -27.8% | [3] 10.1% | [4] -48.1% | [5] -75%
active: [6] 76.4%

C=CCn1c(C)cc(C(=O)COc2ccc(C)nc2[N+](=O)[O-])c1C
inactive: [1] 33.7% | [2] -8.11% | [3] 9.64% | [4] -12.6% | [5] -4.94%
active: [6] 65.9%

CCN(CC)c1ccc(/C=N/NC(=O)c2nnn(-c3nonc3N)c2C(C)C)c(O)c1
active: [1] 77.3% | [2] 72.6% | [3] 68.7% | [4] 65.5%
inactive: [5] -10.2% | [6] 29.9%

Brc1ccc2ncnc(Nc3ccc(N4CCOCC4)cc3)c2c1
inactive: [5] -2.24% | [6] 39.9%
active: [1] 57.9% | [2] 31.9% | [3] 59.7% | [4] 35.3%

CC(=O)/C(N=Nc1ccc2c(c1)OCCO2)=C(\C)O
active: [1] 45.3% | [6] 65.4%
inactive: [2] -50.6% | [3] 22.6% | [4] -66.6% | [5] -9.49%

CC1=C(C(=O)OCc2ccc3c(c2)OCO3)C(c2ccc(O)c([N+](=O)[O-])c2)NC(=O)N1 (configuration not stated)
active: [1] 60% | [2] 37.2% | [3] 58.6% | [4] 35.7%
inactive: [5] 20.7% | [6] 33.6%
